Experimental data from PubChem BioAssay (NCI).
About 83,000 compounds went through this panel and 20% of them were active in at least one assay; those are over-represented in the sample as a whole.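 Single-dose data. Exposure time 48 hours. Values below 10 considered active.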 Unmarked numbers belong to inactive results. The source made the active and inactive calls.

tested on: SK-MEL-2 melanoma; experiment: NCI-60 one-dose screen, 48 h (100 = growth as untreated, 0 = no growth, -100 = all killed); conditions: 10 µM unless noted

Row | SMILES | growth
1 | Cc1ccc2c(C(C[N+](=O)[O-])c3ccccc3)c(-c3ccccc3)[nH]c2c1 (stereo not drawn) | 1.05% [9.5 µM] (active)
2 | O=C1c2cccc3cccc(c23)C(=O)N1CCCCCN1CCN(CCCCCOc2ccc(-c3nc4ccc(N5CCOCC5)cc4[nH]3)cc2)CC1 | 87.4%
3 | COc1ccc(/C=C(\C#N)C(=O)Nc2cccc(Nc3nc(SC)nc(-c4cccc([N+](=O)[O-])c4)c3C#N)c2)cc1OC | 113%
4 | O=C1Nc2ccc(Br)cc2C12Oc1ccccc1C1CC(c3ccc(F)cc3)=NN12 (stereo not drawn) | 98.1%
5 | CSc1nc(-c2cccc(NC(=O)CCl)c2)c(C#N)c(=O)n1C | 70.9%
6 | Oc1cccc2ccc(N/N=C/c3cc(CN4CCOCC4)c(O)c4ncccc34)nc12 | 25%
7 | CC(C)(C)c1cc(C(C)(C)C)cc(S(=O)(=O)Nc2cc3ccccc3cc2C(=O)NCCN)c1 | 62.3%
8 | COc1ccc(/C=C/c2nc3ccccc3nc2/C=C/c2ccc(OC)cc2)cc1 | 101%
9 | COc1cc(/C=C/c2cc(/C=C/c3ccc(O)c(OC)c3)n(-c3c(Cl)cccc3Cl)c(=O)n2)ccc1O | 82.9%
10 | Cc1cc(C)nc(SC2=C(Nc3cc(Cl)ccc3O)C(=O)N(Cc3ccccc3)C2=O)n1 | 97.6% [30 µM]
11 | CC(C)(C)CC(C)(C)c1ccc(OCCOCC[N+](C)(C)Cc2ccccc2)cc1 | -69.4% (active)
12 | O=C(NCCN1CCOCC1)Nc1ccc(-c2cc3c(Nc4ccc(Oc5cccc(C(F)(F)F)c5)c(Cl)c4)ncnc3s2)cc1 | 32%
13 | NNCCc1ccc(NC(=O)CCCc2ccc(/C=C/C(=O)NO)cc2)cc1 | 52.4%
14 | COc1ccc(C2CC(c3ccc(Cl)cc3)=NN2/C=C2\SC(=S)N(NC(=O)Cc3ccccc3Nc3c(Cl)cccc3Cl)C2=O)cc1 (stereo not drawn) | 80.5%
15 | CCCSc1ccc2nc(NC(=O)OC)[nH]c2c1 | 7.33% (active)
16 | CCCN1CCN(c2ccc3nc(-c4ccc5nc(-c6ccc(OCC)cc6)[nH]c5c4)[nH]c3c2)CC1 | 78.9%
17 | CCn1c(O)c(/C=N/NC(=O)C(C)c2ccc(CC(C)C)cc2)sc1=S (stereo not drawn) | 40.3%
18 | CN1CCN(CCCOc2cccc3nc(Nc4cc(Cl)cc(Cl)c4)ccc23)CC1 | 86.9%
19 | O=C(CCN1C(=O)/C(=C/c2ccc(Cl)cc2)SC1=S)NCCCN1CCOCC1 | 106%

Row | SMILES | growth
20 | c1ccc(Cn2cc(-c3nc4ccccc4s3)c3cccnc32)cc1 | 102%
21 | O=C1c2cccc3cccc(c23)C(=O)N1CCCCN1CCN(CCCCOc2ccc(-c3nc4ccc(N5CCOCC5)cc4[nH]3)cc2)CC1 | 90.4%
22 | COc1cc(C2CC(=O)c3ccccc3N2)cc(OC)c1OC (stereo not drawn) | 74.3%
23 | O=C1c2cc3c(cc2-c2c1c1ccc(F)cc1c(=O)n2C[C@H](O)[C@H](O)[C@H](O)CO)OCO3 | -33.4% (active)
24 | Cc1[nH]c(-c2ccc3cc[nH]c3c2)c2c1C(=O)CCCC2 | 71%
25 | O=C(O)c1c(=O)cccc2ssc12 | 11.6%
26 | O=C1c2cc3c(cc2-c2c1c1ccc(Cl)cc1c(=O)n2CCCN1CCOCC1)OCO3 | 100%
27 | Cn1cc(-c2nonc2-c2c[nH]c3ccccc23)c2cccnc21 | 8.48% (active)
28 | CCCCN(CCCC)CCCn1c(-c2ccccc2)ccc1-c1ccccc1 | 93.5%
29 | CC1=CC(=NN=c2cc(C)n([O-])c(C)c2)C=C(C)[N+]1=O | 84.7%
30 | CN(C)S(=O)(=O)c1ccc(S(=O)(=O)Nc2cccc(Cl)c2N2CCCCC2)cc1 | 73.8%
31 | Cc1cn2c(/C=C3/C(=O)Nc4c3ccc3ccccc43)c(C(F)(F)F)nc2s1 | 20%
32 | Oc1cccc(-c2nc(N3CCOCC3)c3c4c(sc3n2)CCCC4)c1 | 71.3%
33 | COc1ccc(S(=O)(=O)N2CCCCC2)cc1NC(=O)c1[nH]c(C)c2c1CCCCC2=O | 19.6%
34 | Cc1cc(C)nc(SC2=C(Nc3cccc(Cl)c3)C(=O)N(Cc3ccccc3)C2=O)n1 | 75.9% [30 µM]
35 | C#Cc1cccc(NC(=O)c2ccccc2NC(=O)CCl)c1 | 90.2% [8.25 µM]
36 | C=C(C)[C@@H]1CC[C@]2(C(=O)OC)CC[C@]3(C)[C@H](CC[C@@H]4[C@@]5(C)C/C(=C/c6ccc(OC)cc6)C(=O)C(C)(C)[C@@H]5CC[C@]43C)[C@@H]12 | 104%
37 | N#Cc1c(-c2ccc(Cl)cc2)nc(N=Nc2c(O)[nH]c3ccc(Cl)cc23)nc1N1CCOCC1 | 98.1%
38 | CN1CCN(CCCOc2cccc3nc(Nc4ccc(Cl)c(F)c4)ccc23)CC1 | 83.7%
